Measurements published in PubChem BioAssay (EPA / NIEHS).
Calls of active or inactive are those of the source. Rule for the calls: active = hit-call score of the fitted dose curve at least 0.9, where 1 is the maximum; inactive = score below 0.9.

How the values were obtained:
[1] = read-out: Monokine induced gamma interferon (MIG), CXCL9 (gene 4283); test: BSK_hDFCGF_MIG: BioMAP Diversity Plus: hDFCGF Assay for Monokine induced gamma interferon (MIG) Biomarker Activity (AID 2283063); settings: primary human foreskin fibroblasts; actives raise or lower the signal
In short: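 ELISA read-out of MIG from primary human dermal fibroblasts 24 h post-dosing. Gain or loss of signal fitted bidirectionally, DMSO as baseline.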

[2] = read-out: Matrix Metallopeptidase 1 (MMP1), MMP1 (gene 4312); test: BSK_hDFCGF_MMP1: BioMAP Diversity Plus: hDFCGF Assay for Matrix Metallopeptidase 1 (MMP1) Biomarker Activity (AID 2283064); settings: primary human foreskin fibroblasts; actives raise or lower the signal
In short: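 ELISA read-out of MMP1 from human foreskin fibroblasts (primary skin cells), 24 h post-dose. Gain or loss of signal was fitted bidirectionally versus DMSO negative control; cytotoxicity was checked by SRB in parallel cultures.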

[3] = read-out: Vascular cell adhesion molecule 1 (VCAM1), VCAM1 (gene 7412); test: BSK_hDFCGF_VCAM1: BioMAP Diversity Plus: hDFCGF Assay for Vascular cell adhesion molecule 1 (VCAM1) Biomarker Activity (AID 2283065); settings: primary human foreskin fibroblasts; actives raise or lower the signal;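 for AC50: VCAM-1 protein level quantified by ELISA after 24 h chemical exposure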
In short: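 Primary human foreskin fibroblasts (hDFCGF system) were dosed with chemical and VCAM-1 was measured by ELISA 24 h later. Bidirectional curve fitting used DMSO as negative control and activity baseline.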

[4] = read-out: Plasminogen activator inhibitor-1 (PAI1), SERPINE1 (gene 5054); test: BSK_hDFCGF_PAI1: BioMAP Diversity Plus: hDFCGF Assay for Plasminogen activator inhibitor-1 (PAI1) Biomarker Activity (AID 2283066); settings: primary human foreskin fibroblasts; actives raise or lower the signal
In short: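 PAI-1 levels in human dermal foreskin fibroblasts were quantified by ELISA 24 h after dosing, with gain or loss analysed against DMSO. Overt cytotoxicity was checked by sulforhodamine B total-protein staining in parallel cultures.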

[5] = read-out: Intercellular Adhesion Molecule 1 (ICAM1), ICAM1 (gene 3383); test: BSK_KF3CT_ICAM1: BioMAP Diversity Plus: KF3CT Assay for Intercellular Adhesion Molecule 1 (ICAM1) Biomarker Activity (AID 2283067); settings: primary human keratinocytes with fibroblasts; actives raise or lower the signal
In short: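 Human keratinocyte plus foreskin fibroblast primary co-culture was exposed to chemical for 24 h. ICAM-1 was then quantified by ELISA, and the data were fit bidirectionally against DMSO as the negative control and baseline.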

[6] = BSK_KF3CT_SRB: Viability Assessment in the BioMAP Diversity Plus: KF3CT Assay (AID 2283069); settings: primary human keratinocytes with fibroblasts;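 note: read 24 h after compound addition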
In short: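 SRB read-out at 560 nm (0.1% stain, TCA-fixed cells) gauges overt cytotoxicity in a human skin keratinocyte–fibroblast co-culture 24 h post-dosing. Signal change was fitted bidirectionally relative to DMSO control.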

[7] = read-out: Interleukin-1 alpha (IL1a), IL1A (gene 3552); test: BSK_KF3CT_IL1a: BioMAP Diversity Plus: KF3CT Assay for Interleukin-1 alpha (IL1a) Biomarker Activity (AID 2283070); settings: primary human keratinocytes with fibroblasts; actives raise or lower the signal
In short: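 Primary skin co-culture (keratinocytes, foreskin fibroblasts), 24 h exposure; ELISA for IL-1a; bidirectional curve fit vs DMSO.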

[8] = read-out: C-C motif chemokine 2 (Homo sapiens) (UniProt P13500); test: BSK_KF3CT_MCP1: BioMAP Diversity Plus: KF3CT Assay for Monocyte Chemoattractant Protein 1 (MCP1/CCL2) Biomarker Activity (AID 2283073); settings: primary human keratinocytes with fibroblasts; actives raise or lower the signal
In short: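 Human keratinocyte plus foreskin fibroblast primary co-culture exposed to chemical for 24 h. MCP-1 levels measured by ELISA. Bidirectional curve fitting relative to DMSO negative control as baseline.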

[9] = read-out: urokinase plasminogen activator (uPA), PLAU (gene 5328); test: BSK_KF3CT_uPA: BioMAP Diversity Plus: KF3CT Assay for urokinase plasminogen activator (uPA) Biomarker Activity (AID 2283075); settings: primary human keratinocytes with fibroblasts; actives raise or lower the signal
In short: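 Skin co-culture (keratinocytes + foreskin fibroblasts), human primary; 24 h post-dose; uPA by ELISA; gain/loss fit vs DMSO baseline.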

CD40, CD40 (gene 958) = test: BSK_LPS_CD40: BioMAP Diversity Plus: LPS Assay for CD40 Biomarker Activity (AID 2283076); settings: primary human HUVEC with PBMC; actives raise or lower the signal
In short: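 Primary human umbilical vein endothelial cells co-cultured with peripheral blood mononuclear cells, LPS-stimulated, were dosed with chemical and read 24 h later. CD40 levels were measured by ELISA and fitted bidirectionally against DMSO as negative control and baseline.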

[10] = read-out: E-selectin (Homo sapiens) (UniProt P16581); test: BSK_LPS_Eselectin: BioMAP Diversity Plus: LPS Assay for Eselectin Biomarker Activity (AID 2283077); settings: primary human HUVEC with PBMC; actives raise or lower the signal
In short: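 Human umbilical vein endothelial cells co-cultured with peripheral blood mononuclear cells under LPS stimulation; E-selectin measured by ELISA 24 h after chemical dosing. Activity fitted bidirectionally against DMSO as negative control and baseline.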

[11] = read-out: Interleukin-8 (IL8), CXCL8 (gene 3576); test: BSK_LPS_IL8: BioMAP Diversity Plus: LPS Assay for Interleukin-8 (IL8) Biomarker Activity (AID 2283078); settings: primary human HUVEC with PBMC; actives raise or lower the signal
In short: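 Human umbilical vein endothelial cells co-cultured with PBMC were stimulated with LPS; IL-8 levels were measured by ELISA 24 h after chemical dosing. Activity was fitted bidirectionally against DMSO as negative control and baseline.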

[12] = BSK_LPS_SRB: Viability Assessment in the BioMAP Diversity Plus: LPS Assay (AID 2283079); settings: primary human HUVEC with PBMC;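 note: total protein by sulforhodamine B absorbance as a cytotoxicity measure; measured one day after compound addition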
In short: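 Human umbilical vein endothelial cells co-cultured with PBMC (LPS system) were dosed for 24 h. Total protein was stained with 0.1% sulforhodamine B after 10% TCA fixation, read at 560 nm, and fitted bidirectionally against DMSO baseline.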

[13] = read-out: Interleukin-1 alpha (IL1a), IL1A (gene 3552); test: BSK_LPS_IL1a: BioMAP Diversity Plus: LPS Assay for Interleukin-1 alpha (IL1a) Biomarker Activity (AID 2283080); settings: primary human HUVEC with PBMC; actives raise or lower the signal
In short: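 Human umbilical vein endothelial cells co-cultured with peripheral blood mononuclear cells were LPS-stimulated and exposed to test chemicals for 24 h. IL-1 alpha was quantified by ELISA, with bidirectional curve fitting against DMSO as the negative control and baseline.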

[14] = read-out: Monocyte Chemoattractant Protein-1 (MCP1), CCL2 (gene 6347); test: BSK_LPS_MCP1: BioMAP Diversity Plus: LPS Assay for Monocyte Chemoattractant Protein-1 (MCP1) Biomarker Activity (AID 2283081); settings: primary human HUVEC with PBMC; actives raise or lower the signal;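 for AC50: co-culture stimulated with LPS; secreted MCP-1 protein quantified by ELISA in culture supernatant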
In short: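 HUVEC plus PBMC co-culture (human primary cells, LPS system) exposed to test chemical for 24 h; MCP-1 measured by ELISA. Bidirectional curve fitting against DMSO baseline; parallel SRB total-protein staining flags overt cytotoxicity.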

[15] = BSK_LPS_PGE2: BioMAP Diversity Plus: LPS Assay for Prostaglandin E2 (PGE2) Biomarker Activity (AID 2283082); settings: primary human HUVEC with PBMC; actives raise or lower the signal;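 for AC50: secreted prostaglandin E2 measured by ELISA in LPS-stimulated co-culture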
In short: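 PGE2 release measured by ELISA in an LPS-activated co-culture of human umbilical vein endothelial cells and peripheral blood mononuclear cells, read at 24 h post-dosing. DMSO served as baseline for bidirectional curve fitting.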

[16] = read-out: TIMP metallopeptidase inhibitor 2 (TIMP2), TIMP2 (gene 7077); test: BSK_KF3CT_TIMP2: BioMAP Diversity Plus: KF3CT Assay for TIMP metallopeptidase inhibitor 2 (TIMP2) Biomarker Activity (AID 2283071); settings: primary human keratinocytes with fibroblasts; actives raise or lower the signal
In short: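 TIMP-2 measured by ELISA at 24 h in human keratinocyte/fibroblast primary co-cultures exposed to chemicals. Both increases and decreases were fitted against DMSO. Parallel cultures were stained with SRB for total protein as an overt-cytotoxicity check.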

[17] = read-out: Transforming growth factor beta 1 (TGFb1), TGFB1 (gene 7040); test: BSK_KF3CT_TGFb1: BioMAP Diversity Plus: KF3CT Assay for Transforming growth factor beta 1 (TGFb1) Biomarker Activity (AID 2283072); settings: primary human keratinocytes with fibroblasts; actives raise or lower the signal
In short: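 ELISA quantifies TGF-b1 at 24 h post-dose in a primary human skin co-culture of keratinocytes and fibroblasts, with gain or loss judged against DMSO. Parallel SRB total-protein staining flags overt cytotoxicity.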

[18] = read-out: Matrix Metallopeptidase 9 (MMP9), MMP9 (gene 4318); test: BSK_KF3CT_MMP9: BioMAP Diversity Plus: KF3CT Assay for Matrix Metallopeptidase 9 (MMP9) Biomarker Activity (AID 2283074); settings: primary human keratinocytes with fibroblasts; actives raise or lower the signal;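 for AC50: MMP9 protein level quantified by ELISA in the co-culture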
In short: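 ELISA read-out of MMP-9 at 24 h post-dosing in a co-culture of human skin keratinocytes and foreskin fibroblasts. Gain or loss of signal was fitted in both directions against DMSO.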

Measured: AC50

Sequence of E-selectin (Homo sapiens) (P16581 whole entry, looked up): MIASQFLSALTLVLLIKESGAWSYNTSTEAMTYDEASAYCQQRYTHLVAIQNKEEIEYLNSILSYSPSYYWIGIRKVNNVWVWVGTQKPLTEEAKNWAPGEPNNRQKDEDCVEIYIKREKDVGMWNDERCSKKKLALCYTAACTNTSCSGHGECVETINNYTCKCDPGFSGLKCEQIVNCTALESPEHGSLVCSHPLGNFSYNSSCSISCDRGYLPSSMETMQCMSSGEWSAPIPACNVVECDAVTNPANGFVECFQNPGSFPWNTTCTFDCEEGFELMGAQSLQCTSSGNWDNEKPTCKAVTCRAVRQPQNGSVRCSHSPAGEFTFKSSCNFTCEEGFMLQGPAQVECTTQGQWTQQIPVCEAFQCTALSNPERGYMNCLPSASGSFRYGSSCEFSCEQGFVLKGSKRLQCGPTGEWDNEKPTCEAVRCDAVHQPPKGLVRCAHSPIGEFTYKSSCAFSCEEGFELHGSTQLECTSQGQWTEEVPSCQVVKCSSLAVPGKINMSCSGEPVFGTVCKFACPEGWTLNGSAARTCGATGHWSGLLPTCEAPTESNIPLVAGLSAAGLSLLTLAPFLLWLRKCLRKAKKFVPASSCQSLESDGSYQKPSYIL

Cc1ccc2nc3sc(=O)sc3nc2c1
inactive: [2] | [4] | [6] | [8] | [9] | [11]
active: [1] 7.3 µM | [3] 5 µM | [5] 3.16 µM | [7] 5 µM | CD40, CD40 (gene 958) 4.27 µM | [10] 8.18 µM | [12] 3.67 µM | [13] 7.83 µM | [14] 6.93 µM | [15] 1.2 µM

N#CCCC(Br)(C#N)CBr (centres undefined)
active: [1] 6.19 µM | [2] 11.8 µM | [3] 3.74 µM | [4] 9.61 µM | [5] 26.8 µM | [6] 20 µM | [16] 20 µM | [17] 11.3 µM | [8] 20 µM | [18] 20 µM | [9] 23.9 µM | CD40, CD40 (gene 958) 8.78 µM | [10] 20 µM | [11] 26.7 µM | [12] 20 µM | [13] 11.7 µM | [14] 11 µM
inactive: [15]

Cc1ccccc1OP(=O)(Oc1ccccc1C)Oc1ccccc1C
inactive: [5] | [15]
active: [1] 12.8 µM | [2] 12.7 µM | [3] 6.18 µM | [4] 6.03 µM | [6] 20 µM | [7] 11.3 µM | [8] 12.1 µM | [18] 5.56 µM | [9] 20 µM | CD40, CD40 (gene 958) 9.38 µM | [10] 9.59 µM | [11] 12.6 µM | [12] 12.3 µM | [13] 11 µM | [14] 12.7 µM

c1ccc(-c2cccc(-c3ccccc3)c2)cc1
active: [2] 5.57 µM | [3] 12.4 µM | [4] 20 µM | [7] 7.05 µM | [18] 8.97 µM | CD40, CD40 (gene 958) 25.4 µM | [10] 29.7 µM | [11] 29.9 µM | [12] 23.9 µM | [13] 20 µM | [14] 29.5 µM | [15] 0.75 µM
inactive: [1] | [5] | [6] | [17] | [8] | [9]

Cc1cccc(OP(=O)(Oc2cccc(C)c2)Oc2cccc(C)c2)c1
active: [4] 0.0473 µM | [18] 20.3 µM
not listed: [7] | [16] | [17]
inactive: all other assays above

OCCN(CCO)CCO
not listed: [7] | [16] | [17]
inactive: all other assays above

NC(=O)CCl
not listed: [7]
inactive: all other assays above
